Results: PubChem BioAssay AID651568 (National Center for Advancing Translational Sciences (NCATS), 2012)
Screen size: about 1,200 compounds; about 55 (5%) were called active. A call without a number means that no potency is given here. Roughly 15% stayed inconclusive and do not appear here. Calls follow the shape of the dose curve; as a rule, active = well fitted inhibition curve with a large enough effect; inconclusive = small, poorly fitted or top-dose-only effect; inactive = no such curve, though single readings can be large or run the other way. The sample as a whole holds a higher share of actives than the screen did.

Assay: qHTS Assay to Find Inhibitors of Chronic Active B-Cell Receptor Signaling: Hit Validation in Renilla Reporter Assay; also: nearly all actives have a fitted effect of over 70% in size
Settings: TMD8 IkB-Renilla luciferase reporter, NF-kB signaling; series mostly up to 57.5 µM
Method in brief: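 Dual-Glo luminescence read-out of constitutively expressed IkB-Photinus/Renilla luciferase reporters in ABC-DLBCL lines, used to retest primary hits; reporter enzymes differ from the click beetle luciferases used in the primary screen.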
Potency is read from the fitted curve at half-maximal effect.

Row | Compound | Potency
1 | Cc1ccccc1C(=O)Oc1ccc2ccc(O)cc2c1 | inactive
2 | O=C(COc1ccccc1-c1ccccc1)N/N=C/c1ccc2ccccc2c1 | inactive
3 | CCN(C(=O)COC(=O)c1cc([N+](=O)[O-])ccc1N1CCOCC1)c1ccccc1 | inactive
4 | COc1ccc(S(=O)(=O)N2CCOCC2)cc1NC(=O)/C=C/c1ccc(F)cc1 | inactive
5 | CCOc1cc(/C=C2\CN(C)C/C(=C\c3ccc(O)c(OCC)c3)C2=O)ccc1O | 5.36 µM (active)
6 | S=c1[nH]nc(-c2ccco2)n1/N=C/C(Cl)=C/c1ccccc1 | 26.9 µM (active)
7 | CC[C@]12c3[nH]c4cc(CCC(=O)N(C)C)ccc4c3CCN1C(=O)[C@@H](CC(=O)NCCCN(C)C)C[C@@H]2C(=O)N1CCN(C(=O)c2ccco2)CC1 | inactive
8 | CC[C@@H](C)[C@H](NC(=O)CCc1c(C)c2cc3c4c(oc3c(C)c2oc1=O)CCCC4)C(=O)O | inactive
9 | O=C(c1cc([N+](=O)[O-])ccc1N1CCOCC1)N1CCN(c2ccccc2)CC1 | inactive
10 | Cc1c(C(=O)Oc2cccc3cccnc23)oc2ccccc12 | inactive
11 | COc1ccccc1CNS(=O)(=O)c1ccc(-c2cc(C)no2)cc1 | inactive
12 | CCCc1nnc(NC(=S)Nc2ccccc2)s1 | inactive
13 | Cc1ccc(C)c(-n2c3nc(=O)[nH]c(=O)c-3cc3cc([N+](=O)[O-])ccc32)c1 | 16.9 µM (active)
14 | Cc1ccc(C(=O)c2cc([N+](=O)[O-])ccc2N2CCOCC2)c(C)c1 | inactive
15 | Oc1cccc(Nc2nc(N3CCOCC3)nc(N3CCOCC3)n2)c1 | inactive
16 | CC1CCCN(c2ccc([N+](=O)[O-])cc2C(=O)c2ccccc2)C1 (stereo not drawn) | inactive
17 | Cn1c(=O)[nH]c(=O)c2c1nc(SCC(N)=O)n2Cc1cccc(Br)c1 | inactive
18 | COc1ccc(/C=C/c2ccncc2)cc1OC | inactive
19 | NC(=O)c1c(NC(=O)CSc2nc(N)cc(=O)[nH]2)sc2c1CCCC2 | inactive
20 | C=CCn1c(SCC(=O)Nc2cccc(S(N)(=O)=O)c2)nc2sc(C)c(C)c2c1=O | inactive
21 | COC(=O)C1=C(C)NC(C)=C(C(=O)OC)C1/C=C/c1ccccc1 | inactive
22 | CCCc1nc([N+](=O)[O-])c(S(=O)(=O)c2ccccc2)n1CC(C)C | 30.1 µM (active)
23 | O=C(Cc1n[nH]c(=O)c2ccccc12)OCC(=O)c1ccc2c(c1)OCCO2 | inactive

Row | Compound | Potency
24 | CCc1cc2c(SCC(=O)Nc3ccc(NC(C)=O)cc3)ncnc2s1 | inactive
25 | COc1ccc(CNc2nc(NCc3ccc(OC)cc3)c3ncn(C4CCCC4)c3n2)cc1 | inactive
26 | COc1ccc(/C=C2\CCc3ccccc3C2=O)cc1O | 26.9 µM (active)
27 | CCSc1nc(-c2ccccc2)nc(C(Cl)Cl)n1 | 2.69 µM (active)
28 | COc1ccc(C(=O)NN(C)c2nc(C(F)(F)F)nc3ccccc23)cc1 | inactive
29 | Cc1ccc(/C=N/NC(=O)c2cc(-c3ccncc3)nc3ccccc23)o1 | inactive
30 | COC(=O)c1cnc(Oc2ccc(NC(=O)NC(=O)c3c(OC)cccc3OC)cc2)cc1C(F)(F)F | inactive
31 | COc1ccc(C(=O)/C=C/c2ccc(O)cc2)c2c1CC(O)C(C)(C)O2 (stereo not drawn) | 23.9 µM (active)
32 | Cc1ccc(/C=N/NC(=O)c2cc(-c3cccnc3)nc3ccccc23)cc1 | inactive
33 | CCOc1cc(/C=N\NC(N)=O)cc(Br)c1OC(C)C | inactive
34 | C#C[C@]1(O)CC[C@H]2[C@@H]3CCc4cc(O)ccc4[C@H]3CC[C@@]21C | inactive
35 | Cc1ccccc1Nc1nc(N)nc(COC(=O)c2cccc(S(=O)(=O)N(C)C)c2)n1 | inactive
36 | CCN(c1ccccc1)S(=O)(=O)c1ccc(C(=O)NNC(=O)c2ccccc2F)cc1 | inactive
37 | CCn1ncc(C2=NOC(C(=O)NCc3ccccc3)C2)c1C (stereo not drawn) | inactive
38 | COc1cccc(C(=O)Nc2cc(NC(=O)c3cccs3)ccc2C)c1OC | inactive
39 | CCCc1noc2c1C(c1ccoc1)C(C#N)=C(N)N2 (stereo not drawn) | 23.9 µM (active)
40 | CCOc1cccc(C2CC(=O)Nc3cc(OC)c(OC)cc32)c1 (stereo not drawn) | inactive
41 | CC(=O)OCC(=O)[C@@]1(O)CC[C@H]2[C@@H]3CCC4=CC(=O)C=C[C@]4(C)[C@H]3[C@@H](O)C[C@@]21C | inactive
42 | CCOC(=O)c1c(C)n(C)c2ccc(OC)c(NC(=O)CN3CCN(C(=O)c4ccco4)CC3)c12 | inactive
43 | ClCc1nc2ccccc2c2ccccc12 | 23.9 µM (active)
44 | COc1cc(/C=C2\N=C(c3ccccc3)NNC2=O)cc(OC)c1OC | inactive
45 | C=CCN(C(=O)CSC1=NC(=O)CN1C(C)=O)c1nc(C)c(-c2ccccc2)s1 | inactive
46 | CCOC(=O)c1[nH]c2c(c1C)C(=O)CC(c1ccc(F)cc1)C2 (stereo not drawn) | inactive

Row | Compound | Potency
47 | Cc1ccc(C(=O)O)cc1NC(=S)NC(=O)C(c1ccccc1)c1ccccc1 | inactive
48 | Cc1ccc(C(=O)c2cc([N+](=O)[O-])ccc2N2CCCCC2)cc1 | inactive
49 | O=C(COc1ccccc1-c1ccccc1)N/N=C/c1cccc2ccccc12 | inactive
50 | C=CCOc1ccc(/C=C2\SC(N)=NC2=O)cc1OC | inactive
51 | COc1cc(OC)cc(C(=O)Oc2c(CN3CCOCC3)cc(Cl)c3cccnc23)c1 | inactive
52 | CCC1=Nc2cc(C(=O)NCCCOC(C)C)ccc2Sc2ccc(C)cc21 | inactive
53 | COc1cccc(/C=N/Nc2nc(Nc3ccccc3)nc(-n3nc(C)cc3C)n2)c1O | inactive
54 | COc1ccc(/C=N/NC(=O)CCn2cnc(-c3ccccc3)c2-c2ccccc2)cc1OC | inactive
55 | O=C1NC(=Nc2ccc(O)cc2)S/C1=C\C=C\c1ccco1 | inactive
56 | Cc1ccc(/C=C/C(=O)c2nc3ccccc3[nH]2)cc1 | 16.9 µM (active)
57 | CCOc1ccc(S(=O)(=O)NCc2ccccn2)cc1NC(=O)c1ccccc1F | inactive
58 | CCOC(=O)c1c(C)[nH]c(C(=O)N/N=C/c2ccc(Br)cc2)c1C | 10.7 µM (active)
59 | CC(=O)Nc1cc(N=Cc2ccc(O)cc2O)c(Cl)cc1Cl | 12 µM (active)
60 | N#Cc1ccc(-c2cccs2)nc1SCc1cccnc1 | inactive
61 | COc1ccc2cc(C3c4cc(OC)c(OC)cc4CCN3C(=O)c3ccco3)c(=O)[nH]c2c1 (stereo not drawn) | inactive
62 | COc1ccc(C(=O)N2CCc3cc(OC)c(OC)cc3C2c2ccc(OC)c(OC)c2)cc1 (stereo not drawn) | inactive
63 | CCCC(=O)Nc1ccc2c(c1)nc(CN1CCN(C(=O)OCC)CC1)n2CC | inactive
64 | Cc1cc(C)cc(N2CC(O)=C(c3nc4ccccc4c(=O)[nH]3)C2=N)c1 | inactive
65 | O=C(Cc1ccc(-c2ccccc2)cc1)NCc1ccccc1 | inactive
66 | CCC1=Nc2cc(C(=O)NCc3ccco3)ccc2Sc2ccc(C)cc21 | inactive
67 | CN(C)/C=N/c1sc2c(c1C#N)CCCC2 | inactive
68 | CC(=O)Nc1nc2ccc(-c3nc4ccccc4o3)cc2s1 | inactive
